Pf growth 48h: inhibits P. falciparum growth in the first generation, 48 h | P. falciparum luciferase growth in erythrocytes, 48 h | Potency, µM (top dose mostly 28.7 µM), for inactives: top-dose activity change, negative = inhibition, hits mostly inhibitors | 310,000 tested, 5.9% active; active means well fitted inhibition curve with a large enough effect; inconclusive means small, poorly fitted or top-dose-only effect, or another doubt; inactive means no such curve, though single readings can be large or run the other way; further: potency means the concentration at half of the fitted maximal effect; on the % scale 0 is the no-effect control and ±100 the full control effect
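Growth was read as firefly luciferase luminescence after a 48 h, 37 C, 5% CO2 exposure of compounds to reporter-bearing P. falciparum cultures (0.1% parasitemia, 2% hematocrit final) in Albumax-supplemented RPMI 1640.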
NS1 function inh: blocks influenza NS1 protein function. 270,000 tested, 0.4% active. Potency, µM (highest dose often 46.1 µM), inactives show at the top dose activity, positive = more growth; further: potency means the concentration at half of the fitted maximal effect; actives are rising curves; nearly all actives have a fitted effect of over 50% in size
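Growth recovery, yeast-based: influenza A NS1 expressed in S. cerevisiae causes slow growth, and suppressors are detected by OD600. The parent strain without NS1 is used as positive control.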
Cycloheximide cs: affects cycloheximide protein synthesis inhibition readout, counter-screen | AID 2314 | cell reporter, cycloheximide protein synthesis inhibition counterscreen | max response, % | 300,000 tested, 12% active; in the data active means max response mostly above about 13%, no sharp cut-off; inactive means mostly below about 14%; further: read at 38.3 µM for the half of the compounds with a filed dose; 0% is about no effect
Shiga inhibitor: blocks Shiga toxin action in Vero cells; Vero cells, Shiga toxin protein synthesis inhibition reporter; AID 2315; inhibition, % at 38.7 µM; 290,000 tested, 9.2% active; in the data active means inhibition mostly above about 28%, no sharp cut-off; inactive means mostly below about 43%; further: 0% is about no effect
Pf growth 96h: inhibits malaria parasite growth, 96 h; P. falciparum luciferase reporter growth, 96 h; Potency, µM (series often up to 28.7 µM), inactives show at the top dose activity change, negative = inhibition, usual class: inhibitors; 320,000 tested, 6.9% active; AID 504834; active means well fitted inhibition curve with a large enough effect; inconclusive means small, poorly fitted or top-dose-only effect, or another doubt; inactive means no such curve, though single readings can be large or run the other way; further: potency means the concentration at half of the fitted maximal effect; on the % scale 0 is the no-effect control and ±100 the full control effect
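Two parasite generations (96 h, 37 C, 5% CO2) of compound exposure in infected erythrocytes (0.05% parasitemia, 2% hematocrit). Luciferase-reporter P. falciparum; decreased luminescence indicates inhibited growth, aimed at apicoplast-acting delayed death.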
SARS PLpro yeast: blocks SARS-CoV papain-like protease in a yeast assay; S. cerevisiae expressing SARS-CoV PLpro, growth rescue; 330,000 tested, 0.19% active; Potency, µM (doses to about 32.9 µM), for the others: at the highest dose activity, positive = growth rescue, hits mostly activators; further: potency means the concentration at half of the fitted maximal effect; 0% is about no effect; nearly all actives have a fitted effect of over 55% in size
* marks the source's active call; other numbers are inactive results; ? = inconclusive; . = no result shown. Hits are enriched below; roughly 21% of the tested compounds scored in any of these assays. Unless noted, the call rests on the fitted dose curve.

SMILES	Pf growth 48h	NS1 function inh	Cycloheximide cs	Shiga inhibitor	Pf growth 96h	SARS PLpro yeast
O=C(CSc1nccn1-c1ccccc1)c1ccc(Cl)cc1	3.0%	-3.0%	29.5*	82.7*	14.3%	-5.6%
O=C1Nc2ccccc2C(O)(C(=O)NCc2ccco2)N1c1ccccc1 (stereo not given)	-6.1%	5.9%	-3.6	-17.7	?	?
Cc1ccc(S(=O)(=O)N2CC3CCC2C3)cc1 (stereo not given)	48.3%	-6.7%	-1.3	13.4	-10.5%	0.5%
COC1CCN(C(=O)c2ccc3oc(C(C)C)nc3c2)CC1	41.7%	-0.9%	22.8*	19.6*	-47.4%	0.7%
O=C(C1CC(c2ccccc2O)=NO1)N1CCCC1 (stereo not given)	56.1%	4.8%	37.9*	78.3*	23.5%	-0.8%
O=C(CSc1nnc(-c2ccncc2)o1)Nc1ccc(F)c(F)c1	63.9%	.	.	.	40.2%	3.0%
CCCN(CCC)CC(O)COc1ccc2c(c1)OCO2 (stereo not given)	-24.8%	.	0.7	-13.5	?	1.1%
Cc1ccccc1OCCNc1ccc(C(F)(F)F)cc1[N+](=O)[O-]	-0.7%	-10.7%	20.4*	49.3	34.9%	-11.1%
C[N+]12CCC(CC1)C(C(O)(c1cccc(Cl)c1)c1cccc(Cl)c1)C2 (stereo not given)	13.1µM*	-3.9%	-0.3	16.3	2.94µM*	0.1%
COc1ccccc1-n1c(-c2ccc(C)cc2)nc2ccccc2c1=O	?	-2.4%	28.5*	47.6*	-27.5%	0.5%
O=C(c1cc(COc2ccc(F)cc2F)on1)N1CCCC(c2ccccc2)C1 (stereo not given)	7.9%	6.3%	18.6*	28.3	0.0%	0.5%
CCCCc1cc(=O)oc2cc(C)cc(OCC(=O)NC(Cc3ccc(Cl)cc3)C(=O)O)c12 (stereo not given)	19.3%	22.6%	1.8	-5.5	-20.9%	-2.7%
COc1ccc(C)cc1S(=O)(=O)NC1CC1	-1.2%	11.9%	3.3	.	10.3%	2.1%
O=C(/C=C/c1ccco1)Oc1ccc(C(=S)N2CCOCC2)cc1	0.0%	.	34.6*	41.3	-11.4%	8.6%
Cc1ccc(C)c(Cn2nnc3c(=O)[nH]c(C4CCCN(C(=O)CC(C)C)C4)nc32)c1 (stereo not given)	?	-7.2%	0.5	-13.3	.	-1.8%
O=C(O)c1ccccc1NS(=O)(=O)c1ccc(NN=Cc2ccc(F)cc2)c([N+](=O)[O-])c1	.	.	.	.	.	0.5%
CCCCc1ccc(NC(=S)N2CCC(O)CC2)cc1	8.8%	8.7%	18.6	32.2	412.1%	-1.1%
Cc1cc(Cl)ccc1OCC(=O)OCC(=O)N(CC(C)C)c1c(N)n(Cc2ccccc2)c(=O)[nH]c1=O	1.7%	.	.	.	35.3%	-0.7%
COC(=O)c1ccccc1NC(=O)C1CC(c2ccccc2O)=NO1 (stereo not given)	?	-0.5%	-1.1	10.4	.	3.6%
CC[N+]12CCC(CC1)C(C(O)(c1ccccc1)c1ccccc1)C2 (stereo not given)	?	-4.7%	7.8	16.4	?	0.4%
C[C@H]1CN([C@@H](C)CO)C(=O)c2cccc(NC(=O)c3ccc(-c4nccs4)cc3)c2O[C@@H]1CN(C)C(=O)NC1CCCCC1	.	.	.	.	.	3.7%
Cc1c(C(=O)N2CCN(CCc3ccccn3)CC2)oc2ccc(Cl)cc12	19.8%	-19.6%	7.9	-2.2	22.3%	0.4%
CCOc1ccccc1NC(=O)c1ccc2ccccc2c1	4.9%	-25.1%	22.9*	.	11.7µM*	-5.9%
CC1(C)CC(NC(=O)c2c(N)no[n+]2[O-])CC(C)(C)N1	?	.	-1.6	-13.8	24.3%	5.4%
Cc1ccccc1N=C1NC(=O)CC(c2ccccc2)S1 (stereo not given)	.	0.3%	5.7	-10.9	?	-48.6%
SMILES	Pf growth 48h	NS1 function inh	Cycloheximide cs	Shiga inhibitor	Pf growth 96h	SARS PLpro yeast
COc1ccc2[nH]c(C)c(CCNc3ccc(C(F)(F)F)cc3[N+](=O)[O-])c2c1	?	?	-0.4	9.5	14.7µM*	-16.2%
Clc1ccc(-c2nnc(Sc3nc4ccccc4o3)c3ccccc23)cc1	36.7%	-2.3%	2.8	16.8	7.7%	1.1%
O=C(NCC(O)COc1ccc([N+](=O)[O-])cc1)Nc1ccccc1 (stereo not given)	-2.2%	-2.0%	30.0*	34.1*	-16.8%	-0.9%
COc1cn(-c2ccccc2)nc1C(=O)Nc1ccc(C)cc1	?	-43.6%	36.0*	55.7*	-19.4%	-46.7%
CCOc1cc(C(=O)NC(C)Cc2cccs2)cc(OCC)c1OCC (stereo not given)	66.8%	7.0%	-2.9	-1.1	5.0%	1.6%
COC(=O)C1=C(c2cccc(OCc3ccccc3)c2)C[C@@H]2CC[C@H]1N2C(=O)NCc1ccc(C(F)(F)F)cc1	13.1µM*	.	.	.	5.22µM*	0.0%
Cc1ccccc1NC(=O)CSc1nnc(-c2ccccn2)o1	153.8%	4.7%	-4.8	-3.6	19.7%	7.3%
CCCCCCNC(=O)N[C@@H](Cc1ccc(O)cc1)C(=O)NCCC[C@H]1CN2C(=NC[C@H]2C)N1CC1CCC1	9.28µM*	4.7%	10.8	39.6*	3.29µM*	0.3%
COc1cc(C(=O)COC(=O)c2ccncc2)cc(OC)c1OC	.	.	.	.	.	2.9%
CSc1ccccc1OCc1cc(C(=O)N2CCN(C3CCCC3)C(=O)C2)no1	?	-20.1%	54.2*	41.0*	?	-2.4%
COc1c(N2CCN(C(=S)NCc3ccccc3)C(C)C2)c(F)cc2c(=O)c(C(=O)O)cn(C3CC3)c12 (stereo not given)	9.28µM*	19.7%	-4.3	-14.9	2.94µM*	0.0%
CCCCCCCC/C=C\CCCCCCCC(=O)OC[C@@H](COP(O)(O)=S)OC	.	.	5.5	-1.4	.	.
O=[N+]([O-])c1ccc(C[n+]2ccc(Cc3ccccc3)cc2)cc1	3.7µM*	.	5.7	-11.2	34.8%	-0.8%
O=C(COc1ccc2ccccc2c1)Nc1ccccc1C(=O)O	28.4%	-18.1%	19.9*	19.1	19.5%	6.9%
CCOC(=O)c1ccc(-n2cccc2/C=C2\NC(=O)NC2=O)cc1	11.4%	.	.	.	42.8%	-4.8%
CCCc1ccc(C(=O)O)cc1	-13.6%	.	.	.	?	.
COc1cc(CCC(=O)Nc2ccc(S(=O)(=O)NC3=NCCCCC3)cc2)cc(OC)c1OC	-28.7%	.	0.4	16.4	10.4µM*	-1.0%
C=C(C)c1cccc(C(C)(C)NC(=O)Nc2ncccn2)c1	?	-14.9%	-2.6	30.7	8.28µM*	-2.2%
CC(=O)[C@@H]1[C@@H]2C(=O)N(C3CCCCC3)C(=O)[C@@H]2C2c3ccccc3C=CN21 (stereo not given in full)	?	?	9.4	19.2	?	-2.5%
CC1CN(Cc2ccc(Cl)cc2Cl)CC(C)O1 (stereo not given)	.	2.4%	23.4	46.2*	64.8%	-0.6%
C=CCOC(=O)Cn1cnc2c(sc3nc(C)cc(C)c32)c1=O	?	6.3%	46.4*	71.9*	-18.2%	2.4%
COC(=O)c1cc(S(=O)(=O)NCC2CCN(Cc3cccc(Cl)c3)CC2)c[nH]1	0.8%	-6.5%	-2.5	-1.3	?	-1.4%
